Assay results from PubChem BioAssay (NCI).
This is part of a sample that, as a whole, favours compounds with a hit. Of some 83,000 tested, about 20% had one in any assay.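 Assay: single dose, 48 h. Readout: percent growth (0 = no net growth; negative = cell death). Active: <10.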 Active and inactive are the calls of the source.

How the values were obtained:
Assay in all cases: NCI-60 one-dose screen, 48 h (100 = growth as untreated, 0 = no growth, -100 = all killed)
Details in all cases: 10 µM unless noted
NCI-H23 lung = test system: NCI-H23 lung
NCI-H226 lung = test system: NCI-H226 lung
NCI-H322M lung = test system: NCI-H322M lung
HOP-62 NSCLC = test system: HOP-62 NSCLC
NCI-H460 lung = test system: NCI-H460 lung
HOP-92 NSCLC = test system: HOP-92 NSCLC
NCI-H522 lung = test system: NCI-H522 lung
A549/ATCC NSCLC = test system: A549/ATCC NSCLC
786-0 renal = test system: 786-0 renal
COLO 205 colon = test system: COLO 205 colon
DU-145 prostate = test system: DU-145 prostate
K-562 leukemia = test system: K-562 leukemia
MALME-3M melanoma = test system: MALME-3M melanoma
MDA-MB-231 breast = test system: MDA-MB-231 breast
RXF 393 renal = test system: RXF 393 renal
SF-268 CNS = test system: SF-268 CNS
SF-295 CNS = test system: SF-295 CNS
SF-539 CNS = test system: SF-539 CNS
UACC-257 melanoma = test system: UACC-257 melanoma
M14 melanoma = test system: M14 melanoma

Measured: growth

Cn1cc(/C=C2/C(=O)Nc3ccccc32)c2ccccc21
inactive: NCI-H23 lung 73.4% | NCI-H226 lung 70.6% | NCI-H322M lung 91.5% | HOP-62 NSCLC 76.8% | NCI-H460 lung 92.4% | HOP-92 NSCLC 87.4% | NCI-H522 lung 77.8% | A549/ATCC NSCLC 86.2% | 786-0 renal 98.4% | COLO 205 colon 91.7% | DU-145 prostate 99.1% | K-562 leukemia 96.7% | MALME-3M melanoma 94.5% | MDA-MB-231 breast 109% | RXF 393 renal 96.7% | SF-268 CNS 84.5% | SF-295 CNS 108% | SF-539 CNS 80% | UACC-257 melanoma 95.9% | M14 melanoma 92.3%

N#Cc1nc2c(S(=O)(=O)c3ccccc3)c(N)n(Cc3cccnc3)c2nc1C#N
active: HOP-62 NSCLC -8.31% | HOP-92 NSCLC -14.8%
inactive: NCI-H23 lung 88.5% | NCI-H226 lung 97.7% | NCI-H322M lung 91.7% | NCI-H460 lung 113% | NCI-H522 lung 46.8% | A549/ATCC NSCLC 90.1% | 786-0 renal 106% | COLO 205 colon 92.3% | DU-145 prostate 90.6% | K-562 leukemia 51.6% | MALME-3M melanoma 78.1% | MDA-MB-231 breast 84.7% | RXF 393 renal 59.7% | SF-268 CNS 52.2% | SF-295 CNS 92.7% | SF-539 CNS 58.7% | UACC-257 melanoma 80.3% | M14 melanoma 142%

C[C@@H](CO)[C@@H]1CC[C@]2(C(=O)N3CCN(C)CC3)CC[C@]3(C)[C@H](CC[C@@H]4[C@@]5(C)CC[C@H](O)C(C)(C)[C@@H]5CC[C@]43C)[C@@H]12
active: K-562 leukemia 4.66%
inactive: NCI-H23 lung 78.5% | NCI-H226 lung 81.4% | NCI-H322M lung 99.7% | HOP-62 NSCLC 116% | NCI-H460 lung 49.4% | HOP-92 NSCLC 47.7% | NCI-H522 lung 74.1% | A549/ATCC NSCLC 88.6% | 786-0 renal 74% | COLO 205 colon 90.2% | DU-145 prostate 67.7% | MALME-3M melanoma 105% | MDA-MB-231 breast 82.8% | RXF 393 renal 81.5% | SF-268 CNS 56.7% | SF-295 CNS 90.4% | SF-539 CNS 86.1% | UACC-257 melanoma 98% | M14 melanoma 101%

Cc1c(N2CN3C[C@H](C)N4CN(c5c(C)n(C)n(-c6ccccc6)c5=O)CN5C[C@@H](C)N(C2)C3C54)c(=O)n(-c2ccccc2)n1C (stereo not given in full)
inactive: NCI-H23 lung 95.1% | NCI-H226 lung 101% | NCI-H322M lung 103% | HOP-62 NSCLC 103% | NCI-H460 lung 101% | HOP-92 NSCLC 90.8% | NCI-H522 lung 98.9% | A549/ATCC NSCLC 106% | 786-0 renal 102% | COLO 205 colon 109% | DU-145 prostate 112% | K-562 leukemia 17.9% | MALME-3M melanoma 104% | MDA-MB-231 breast 117% | RXF 393 renal 101% | SF-268 CNS 100% | SF-295 CNS 99.3% | SF-539 CNS 91.2% | UACC-257 melanoma 105% | M14 melanoma 99.8%

O=C(O)c1cn(C2CC2)c2cc(N3CCN(C(=O)N/N=C/c4ccccc4)CC3)c(F)cc2c1=O
inactive: NCI-H23 lung 97.1% | NCI-H226 lung 88% | NCI-H322M lung 100% | HOP-62 NSCLC 107% | NCI-H460 lung 109% | HOP-92 NSCLC 89% | NCI-H522 lung 78% | A549/ATCC NSCLC 106% | 786-0 renal 93.6% | COLO 205 colon 114% | DU-145 prostate 104% | K-562 leukemia 89.1% | MALME-3M melanoma 92.9% | MDA-MB-231 breast 120% | RXF 393 renal 104% | SF-268 CNS 96.8% | SF-295 CNS 106% | SF-539 CNS 110% | UACC-257 melanoma 89.3% | M14 melanoma 108%

N=c1sc(Cc2cc(Cl)ccc2Cl)cn1CC(=O)c1ccccc1
inactive: NCI-H23 lung 68.4% | NCI-H226 lung 66.3% | NCI-H322M lung 56.4% | HOP-62 NSCLC 74.6% | NCI-H460 lung 20.3% | HOP-92 NSCLC 51.2% | NCI-H522 lung 39.8% | A549/ATCC NSCLC 30% | 786-0 renal 78.4% | COLO 205 colon 72.1% | DU-145 prostate 68.7% | K-562 leukemia 17% | MALME-3M melanoma 44.6% | MDA-MB-231 breast 54.9% | RXF 393 renal 77.1% | SF-268 CNS 58.9% | SF-295 CNS 57.3% | SF-539 CNS 64.1% | UACC-257 melanoma 60.3% | M14 melanoma 21.1%

O=C1/C(=C/c2cccc([N+](=O)[O-])c2)COc2ccc(O)cc21
active: NCI-H522 lung 8.12%
inactive: NCI-H23 lung 89.3% | NCI-H226 lung 111% | NCI-H322M lung 89.8% | HOP-62 NSCLC 88.2% | NCI-H460 lung 92.4% | HOP-92 NSCLC 110% | A549/ATCC NSCLC 89.2% | 786-0 renal 14.7% | COLO 205 colon 64.6% | DU-145 prostate 81.8% | K-562 leukemia 13.4% | MALME-3M melanoma 76.6% | MDA-MB-231 breast 47.9% | RXF 393 renal 107% | SF-268 CNS 85.9% | SF-295 CNS 95.5% | SF-539 CNS 70.6% | UACC-257 melanoma 97% | M14 melanoma 55%
